Experimental data published in PubChem BioAssay AID1159580 (chemical genetic matrix, 2015).
Hit rate of the full screen: of about 5,500 compounds, about 2,000 (36%) were called active. Another 18% or so got no clear call; they are omitted. Cut-off read from the data, not from the text of the source: active = normalized growth mostly below about 0.91 (no sharp cut-off); inconclusive = no clear call, values can overlap the other calls; inactive = mostly above about 0.92. This is one part of the list.

Test: chemical genetic growth profiling, strain panel (AID 1159580);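 note: tested at 20 µM; growth read once vehicle control cultures reached saturation at 30 °C; 1 = growth at the plate median or of vehicle wells; lower values mean less growth of the strain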
Conditions: growth OD
[1] = S. cerevisiae deletion strains, locus YHR030C, strain SLT2, active compounds read low

Measured: normalized growth

CCCN(CCC)S(=O)(=O)c1ccc(C(=O)NCC(=O)O)cc1
inactive: S. cerevisiae deletion strains, locus YAL013W, strain DEP1, active compounds read low 1.01 | S. cerevisiae deletion strains, locus YBR229C, strain ROT2, active compounds read low 1 | S. cerevisiae deletion strains, locus YDL101C, strain DUN1, active compounds read low 1 | S. cerevisiae deletion strains, locus YDL134C, strain PPH21, active compounds read low 0.996 | S. cerevisiae deletion strains, locus YDR150W, strain NUM1, active compounds read low 0.907 | S. cerevisiae deletion strains, locus YEL061C, strain CIN8, active compounds read low 1.02 | S. cerevisiae deletion strains, locus YGR078C, strain PAC10, active compounds read low 0.998 | [1] 1.03 | S. cerevisiae deletion strains, locus YHR087W, strain rtc3, active compounds read low 1.02 | S. cerevisiae deletion strains, locus YJR043C, strain POL32, active compounds read low 0.996 | S. cerevisiae deletion strains, locus YJR075W, strain HOC1, active compounds read low 1.02 | S. cerevisiae deletion strains, locus YKL190W, strain CNB1, active compounds read low 0.996 | S. cerevisiae deletion strains, locus YLR039C, strain RIC1, active compounds read low 0.993 | S. cerevisiae deletion strains, locus YLR058C, strain SHM2 (second series), active compounds read low 1.01 | S. cerevisiae deletion strains, locus YLR085C, strain ARP6, active compounds read low 0.984 | S. cerevisiae deletion strains, locus YLR262C, strain YPT6, active compounds read low 1.01 | S. cerevisiae deletion strains, locus YML094W, strain GIM5, active compounds read low 1 | S. cerevisiae deletion strains, locus YMR219W, strain ESC1, active compounds read low 1 | S. cerevisiae deletion strains, locus YMR263W, strain SAP30, active compounds read low 0.989 | S. cerevisiae deletion strains, locus YNL153C, strain GIM3, active compounds read low 1 | S. cerevisiae deletion strains, locus YNL298W, strain CLA4 (second series), active compounds read low 1.02 | S. cerevisiae deletion strains, locus YNL322C, strain KRE1, active compounds read low 1.01 | S. cerevisiae deletion strains, locus YNR030W, strain Alg12, active compounds read low 1.01 | S. cerevisiae deletion strains, locus YPL055C, strain LGE1, active compounds read low 1.02 | S. cerevisiae deletion strains, locus YPL241C, strain CIN2, active compounds read low 1 | S. cerevisiae deletion strains, locus YPR135W, strain CTF4, active compounds read low 1.01 | S. cerevisiae strains, strain wild type, active compounds read low 1.01

CC1(C)N([O-])[N+](=O)C1(C)Br (configuration not stated)
inactive: S. cerevisiae deletion strains, locus YAL021C, strain ccr4, active compounds read low 0.967 | S. cerevisiae deletion strains, locus YAL026C, strain drs2, active compounds read low 0.99 | S. cerevisiae deletion strains, locus YAL030W, strain snc1, active compounds read low 1 | S. cerevisiae deletion strains, locus YBL061C, strain skt5, active compounds read low 0.981 | S. cerevisiae deletion strains, locus YBR009C, strain hhf1, active compounds read low 0.995 | S. cerevisiae deletion strains, locus YBR023C, strain chs3, active compounds read low 0.983 | S. cerevisiae deletion strains, locus YBR171W, strain sec66, active compounds read low 0.968 | S. cerevisiae deletion strains, locus YBR231C, strain swc5, active compounds read low 0.988 | S. cerevisiae deletion strains, locus YBR279W, strain paf1, active compounds read low 0.995 | S. cerevisiae deletion strains, locus YCL011C, strain gbp2, active compounds read low 0.965 | S. cerevisiae deletion strains, locus YCL016C, strain dcc1, active compounds read low 0.99 | S. cerevisiae deletion strains, locus YCL061C, strain MRC1, active compounds read low 1 | S. cerevisiae deletion strains, locus YCL069W, strain vba3, active compounds read low 0.969 | S. cerevisiae deletion strains, locus YCR088W, strain abp1, active compounds read low 0.967 | S. cerevisiae deletion strains, locus YDL005C, strain med2, active compounds read low 0.978 | S. cerevisiae deletion strains, locus YDL040C, strain nat1, active compounds read low 0.992 | S. cerevisiae deletion strains, locus YDR001C, strain nth1, active compounds read low 0.987 | S. cerevisiae deletion strains, locus YDR069C, strain doa4, active compounds read low 0.992 | S. cerevisiae deletion strains, locus YDR137W, strain rgp1, active compounds read low 1.07 | S. cerevisiae deletion strains, locus YDR159W, strain sac3, active compounds read low 0.98 | S. cerevisiae deletion strains, locus YDR195W, strain ref2 0.972 | S. cerevisiae deletion strains, locus YDR297W, strain sur2, active compounds read low 0.987 | S. cerevisiae deletion strains, locus YDR334W, strain swr1, active compounds read low 0.969 | S. cerevisiae deletion strains, locus YDR335W, strain msn5, active compounds read low 0.968 | S. cerevisiae deletion strains, locus YDR392W, strain spt3, active compounds read low 0.906 | S. cerevisiae deletion strains, locus YEL003W, strain gim4, active compounds read low 0.984 | S. cerevisiae deletion strains, locus YEL037C, strain rad23, active compounds read low 0.982 | S. cerevisiae deletion strains, locus YEL061C, strain CIN8 (second series), active compounds read low 0.973 | S. cerevisiae deletion strains, locus YER015W, strain faa2, active compounds read low 0.962 | S. cerevisiae deletion strains, locus YER016W, strain bim1, active compounds read low 0.992 | S. cerevisiae deletion strains, locus YER111C, strain swi4, active compounds read low 0.996 | S. cerevisiae deletion strains, locus YER155C, strain BEM2 (second series), active compounds read low 0.974 | S. cerevisiae deletion strains, locus YFR010W, strain ubp6, active compounds read low 0.979 | S. cerevisiae deletion strains, locus YGL167C, strain pmr1, active compounds read low 0.987 | S. cerevisiae deletion strains, locus YGL173C, strain kem1, active compounds read low 0.984 | S. cerevisiae deletion strains, locus YGL227W, strain vid30, active compounds read low 0.982 | S. cerevisiae deletion strains, locus YGL240W, strain doc1, active compounds read low 0.994 | S. cerevisiae deletion strains, locus YGL253W, strain hxk2, active compounds read low 0.982 | S. cerevisiae deletion strains, locus YHR013C, strain ard1, active compounds read low 0.977 | S. cerevisiae deletion strains, locus YHR027C, strain rpn1, active compounds read low 0.991 | [1] 0.966 | S. cerevisiae deletion strains, locus YHR079C, strain IRE1, active compounds read low 0.966 | S. cerevisiae deletion strains, locus YHR142W, strain chs7, active compounds read low 0.968 | S. cerevisiae deletion strains, locus YJL092W, strain hpr5, active compounds read low 0.963 | S. cerevisiae deletion strains, locus YJL095W, strain BCK1 (second series), active compounds read low 0.973 | S. cerevisiae deletion strains, locus YJL095W, strain BCK1, active compounds read low 0.975 | S. cerevisiae deletion strains, locus YJL115W, strain asf1, active compounds read low 0.979 | S. cerevisiae deletion strains, locus YJL129C, strain trk1, active compounds read low 0.976 | S. cerevisiae deletion strains, locus YJL154C, strain vps35, active compounds read low 0.969 | S. cerevisiae deletion strains, locus YJL164C, strain tpk1, active compounds read low 0.995 | S. cerevisiae deletion strains, locus YJL166W, strain qcr8, active compounds read low 0.988 | S. cerevisiae deletion strains, locus YJL187C, strain SWE1, active compounds read low 1.01 | S. cerevisiae deletion strains, locus YJR066W, strain TOR1, active compounds read low 0.907 | S. cerevisiae deletion strains, locus YKL160W, strain elf1, active compounds read low 0.998 | S. cerevisiae deletion strains, locus YKR026C, strain gcn3, active compounds read low 0.984 | S. cerevisiae deletion strains, locus YKR091W, strain srl3, active compounds read low 0.995 | S. cerevisiae deletion strains, locus YLL001W, strain dnm1, active compounds read low 1 | S. cerevisiae deletion strains, locus YLL026W, active compounds read low 0.986 | S. cerevisiae deletion strains, locus YLL041C, strain sdh2, active compounds read low 0.99 | S. cerevisiae deletion strains, locus YLR027C, strain aat2, active compounds read low 1 | S. cerevisiae deletion strains, locus YLR113W, strain HOG1, active compounds read low 0.993 | S. cerevisiae deletion strains, locus YLR221C, strain rsa3, active compounds read low 0.985 | S. cerevisiae deletion strains, locus YLR258W, strain gsy2, active compounds read low 0.985 | S. cerevisiae deletion strains, locus YLR262C, strain YPT6 (second series), active compounds read low 1.03 | S. cerevisiae deletion strains, locus YLR320W, strain mms22, active compounds read low 0.985 | S. cerevisiae deletion strains, locus YLR342W, strain FKS1, active compounds read low 0.978 | S. cerevisiae deletion strains, locus YLR357W, strain rsc2, active compounds read low 0.999 | S. cerevisiae deletion strains, locus YLR370C, strain arc18, active compounds read low 0.982 | S. cerevisiae deletion strains, locus YLR384C, strain iki3, active compounds read low 0.986 | S. cerevisiae deletion strains, locus YML120C, strain ndi1, active compounds read low 0.984 | S. cerevisiae deletion strains, locus YMR058W, strain fet3, active compounds read low 0.994 | S. cerevisiae deletion strains, locus YMR125W, strain sto1, active compounds read low 0.974 | S. cerevisiae deletion strains, locus YMR129W, active compounds read low 0.992 | S. cerevisiae deletion strains, locus YMR205C, strain PFK2, active compounds read low 0.998 | S. cerevisiae deletion strains, locus YMR231W, strain pep5, active compounds read low 0.96 | S. cerevisiae deletion strains, locus YNL071W, strain lat1, active compounds read low 0.973 | S. cerevisiae deletion strains, locus YNL183C, strain NPR1, active compounds read low 0.912 | S. cerevisiae deletion strains, locus YNL209W, strain ssb2, active compounds read low 0.989 | S. cerevisiae deletion strains, locus YNL248C, strain rpa49, active compounds read low 0.992 | S. cerevisiae deletion strains, locus YNL322C, strain KRE1 (second series), active compounds read low 0.979 | S. cerevisiae deletion strains, locus YNR049C, strain mso1, active compounds read low 0.99 | S. cerevisiae deletion strains, locus YOR001W, strain rrp6, active compounds read low 0.988 | S. cerevisiae deletion strains, locus YOR070C, strain gyp1, active compounds read low 0.976 | S. cerevisiae deletion strains, locus YOR080W, strain dia2, active compounds read low 0.985 | S. cerevisiae deletion strains, locus YOR083W, strain WHI5, active compounds read low 0.994 | S. cerevisiae deletion strains, locus YOR106W, strain vam3, active compounds read low 0.966 | S. cerevisiae deletion strains, locus YOR231W, strain MKK1, active compounds read low 0.977 | S. cerevisiae deletion strains, locus YOR265W, strain rbl2, active compounds read low 0.993 | S. cerevisiae deletion strains, locus YOR270C, strain vph1, active compounds read low 1.01 | S. cerevisiae deletion strains, locus YOR290C, strain snf2, active compounds read low 0.987 | S. cerevisiae deletion strains, locus YPL051W, strain arl3, active compounds read low 0.985 | S. cerevisiae deletion strains, locus YPL078C, strain atp4, active compounds read low 0.986 | S. cerevisiae deletion strains, locus YPL106C, strain sse1, active compounds read low 0.977 | S. cerevisiae deletion strains, locus YPL240C, strain hsp82, active compounds read low 0.97 | S. cerevisiae deletion strains, locus YPL256C, strain CLN2, active compounds read low 0.956
